An excerpt weighted towards active compounds, which were near 19% of everything screened.
ELG1 repair inh = blocks ELG1-dependent DNA repair in HEK293T cells; 330,000 tested, 2.3% active; HEK293T ELG1-luciferase reporter, luminescence, 16 h; DNA damage induced by 5-fluorouridine; Potency, µM (titrated, usually from 46.1 µM), for the others: at the top dose activity change, negative = inhibition, usual class: inhibitors; further: potency means the concentration at half of the fitted maximal effect; nearly all actives have a fitted effect of over 55% in size
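Cells (2,000 per well) received 5-fluorouridine plus test compound or DMSO and were incubated 16 hr at 37 °C, 5% CO2. Luciferase activity was read by luminescence 30 min after ONE-Glo addition; signal suppression marked inhibition of damage-induced ELG1 function.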
IL-1B inflam inh = blocks inflammasome-driven IL-1 beta release | THP-1 LPS/ATP IL-1B secretion, AlphaLISA, 16 h; stronger effect = lower value | activity change, % at 57.5 µM | 360,000 tested, 4.7% active | AID 743279; in the data active means activity change below about -50%; inconclusive means mostly about -30% to -49%
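Secreted IL-1B measured by AlphaLISA bead assay after 16 h compound exposure of THP-1 cells; compounds (final up to 57.5 uM) added 1 h before LPS (250 ng/mL) and ATP (1.25 mM) stimulation; lower signal means less secretion.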
TDP1 cell noCPT = qHTS for Inhibitors of human tyrosyl-DNA phosphodiesterase 1 (TDP1): qHTS in cells in absence of CPT | 420,000 tested, 15% active | Potency, µM (doses to about 46.2 µM), for the others: at the top dose activity change, negative = growth inhibition, most hits filed as inhibitors | DT40 Tdp1-/- hTDP1 cells, no CPT, ATP luminescence, 48 h | AID 686978, 2013; further: potency means the concentration at half of the fitted maximal effect; nearly all actives have a fitted effect of over 55% in size
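Readout: luminescence from CellTiter-Glo after 30 min in the dark at RT. Cells: DT40 Tdp1-/- with stable hTDP1, 400/well. Exposure: compounds alone, ≥48 hr, 37 °C.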
DT40 TDP1 CPT = growth inhibition of DT40 Tdp1-/-;hTDP1 cells with camptothecin (screen for TDP1 inhibitors); 420,000 tested, 12% active; chicken DT40 Tdp1-/-;hTDP1 cells + 20 nM CPT, ATP luminescence, 48 h; Potency, µM (highest dose often 46.2 µM), for inactives: top-dose activity change, negative = growth inhibition, usual class: inhibitors; further: potency means the concentration at half of the fitted maximal effect; nearly all actives have a fitted effect of over 55% in size
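Cell growth measured by CellTiter-Glo luminescence after a minimum 48 h, 37 C compound exposure with 20 nM CPT in Tdp1-knockout DT40 cells stably expressing hTDP1, seeded 400/well; qHTS titration format.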
HT1080-NT tox = kills 2HG-producing HT-1080-NT fibrosarcoma cells. HT-1080-NT fibrosarcoma viability, CellTiter-Glo ATP luminescence, 48 h. Potency, µM (highest dose often 46.1 µM), for the others: at the top dose activity, negative = less viability, actives largely listed as cytotoxic. 360,000 tested, 1.6% active;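 further: NT is the 2HG producing partner of a matched IDH1 knockdown line; potency means the concentration at half of the fitted maximal effect; 0% = DMSO-treated cells and -100% = media-only wells without cells; nearly all actives have a fitted effect of over 55% in size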
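A 48-hour cytotoxicity screen used HT-1080-NT cells plated 2 hours before compound delivery. ATP-based CellTiter-Glo luminescence measured viability, normalized to DMSO and no-cell controls.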
HT1080 IDH1KD tx = kills HT-1080 cells with IDH1 knockdown; 360,000 tested, 2% active; Potency, µM (highest dose often 46.1 µM), for the others: at the top dose activity, negative = toxicity, most hits filed as cytotoxic; HT-1080 IDH1 knockdown viability, ATP luminescence, 48 h; AID 686971;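 further: potency means the concentration at half of the fitted maximal effect; 0% = DMSO wells and -100% = cell-free medium wells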
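Assay cells: HT-1080 with IDH1 knockdown, 750 per well, RPMI/5% FBS. Exposure: 48 h at 37 °C following 2 h pre-incubation. Read: CellTiter-Glo luminescence; fitted concentration-response, curve class assigned.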
* marks the source's active call; other numbers are inactive results; i = inactive; u = inconclusive; x = no result given. Unless noted, the call rests on the fitted dose curve; in most records, active means well fitted curve in the direction sought with a large enough effect; inconclusive means small, poorly fitted or top-dose-only effect, or another doubt; inactive means no such curve, though single readings can be large; an effect the other way counts as inactive or inconclusive. Unless noted, on the % scale 0 is the no-effect control and ±100 the full control effect.

SMILES	ELG1 repair inh	IL-1B inflam inh	TDP1 cell noCPT	DT40 TDP1 CPT	HT1080-NT tox	HT1080 IDH1KD tx
c1ccc(CN2CCN(c3nc(-c4ccccc4)nc4ccccc34)CC2)cc1	u	u	u	u	5%	5%
COCCCn1c(SCC(=O)NCc2ccccc2)nc2c(sc3ccccc32)c1=O	x	x	-17%	-15%	x	x
CCc1ccc(CN(C)C(=O)c2cc(COc3cccc4cnccc34)on2)cc1	u	-6	6.5µM*	9.2µM*	u	15µM*
C=Cc1ccc(Cn2c(C)c(CNCc3ccc(SC)cc3)c(C(=O)O)c2C)cc1	x	x	-3%	5%	x	x
COc1cc2ncc3c(-c4ccccc4)nn(CC(=O)NC4CCCCC4)c3c2cc1OC	x	x	15µM*	15µM*	x	x
NC(N)=Nc1nc2ccc(Cl)cc2c(=O)[nH]1	-4%	1	13µM*	u	17%	-1%
CCN(CC)S(=O)(=O)c1cccc(C(=O)Nc2sc3c(c2C#N)CCC(C)C3)c1 (centres undefined)	x	x	u	-27%	x	x
CSc1ccccc1C(=O)N(C)C(c1ccccc1)c1ccccc1	u	-17	u	u	-28%	u
Fc1cccc(F)c1/C=C/c1ccc2ccccc2n1	u	-7	u	u	-23%	-22%
Cc1ccc(CNc2nc(Cl)c(C#N)s2)cc1	u	-1	-7%	42%	-22%	-17%
Cc1ccc2nccc(C(=O)N3CCCC(Nc4ccc(F)cc4)C3)c2c1 (centres undefined)	7%	22	u	-30%	-2%	0%
CC(C)[C@@H]1[C@H]2CC[C@H](C2)[C@H]1N	x	x	8%	14%	x	x
CCN(CC)CCNC(=O)c1ccc(Cn2c(SCc3ccccc3)nc3cccnc32)cc1	x	x	-26%	-23%	x	x
Cc1cccc(-n2ncc3c2CCCC3NC(=O)CCN2CCCCO2)c1C (centres undefined)	-2%	16	u	u	-14%	-3%
CC1=C(C(=O)N(C(C)C)C(C)C)CC(CC(=O)NCc2cccc3ccccc23)C(=O)N1Cc1ccccc1 (centres undefined)	x	u	15µM*	u	-19%	-29%
Cc1ccc(NC(=O)CSc2nc3ccccc3c(=O)n2Cc2cccs2)cc1	u	4	-17%	u	-7%	-4%
CN(Cc1cccc2ccccc12)C(=O)c1cc(COc2c(F)cccc2F)on1	-11%	u	u	u	4%	1%
COc1cccc(NC(=O)c2ccc(-c3ccc([N+](=O)[O-])cc3)o2)c1	2%	u	u	-29%	-21%	-1%
CSCCC(c1nnnn1C1CCCCC1)N1CCN(C/C=C/c2ccccc2)CC1 (centres undefined)	x	-29	21µM*	u	u	u
Cc1ccc(OCC(=O)N/N=C\c2c(C)[nH]n(-c3ccccc3)c2=O)c([N+](=O)[O-])c1	u	127	4.1µM*	3.7µM*	-16%	-23%
Cc1cc(C(=S)N2CCOCC2)c(C)n1-c1ccc(Cl)cc1	-24%	-18	21µM*	21µM*	4%	-1%
Cc1cc(C)cc(OCCn2nnc3ccccc32)c1	u	-22	-22%	-27%	-12%	-11%
CC(=O)c1nn(-c2cccc(Br)c2)cc1C(=O)c1ccc(Br)cc1	x	3	12µM*	13µM*	-1%	10%
Cc1[nH]c2c(Cl)cccc2c1CCNC(=O)C1CCCCC1C(=O)OCC(F)(F)F (centres undefined)	6%	-80*	-26%	14%	-20%	-7%

Screening results (PubChem)
